# Measurements published in PubChem BioAssay AID588405 (Sanford-Burnham Center for Chemical Genomics, 2011).
# Out of some 360,000 compounds screened, about 6,200 (1.7%) were called active. The entries come from a sample that favours actives as a whole. A number with no mark means an inactive call.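 Rule for the calls: active = inhibition of at least 50% at 20 µM; inactive = the rest.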
# Test: Peg3 promoter-driven luciferase inhibitors, primary screen, cell-based, HeLa, luciferase luminescence (AID 588405)
# Conditions: HeLa PEG-Prom luciferase reporter, overnight, at 20 µM, stronger effect = higher value
row,Structure (SMILES),inhibition
1,CCCNC(=O)c1cc(C2CCCCN2S(=O)(=O)c2cn(C)cn2)on1 (stereo not given),-3.04%
2,CCOC(=O)C1=C(C)OC(N)=C(C#N)C1c1cncc(-c2ccc(F)cc2)c1 (stereo not given),101% (active)
3,Cc1ccc(-c2cnc(C(O)c3cccc(C)c3C)[nH]2)cc1 (stereo not given),-14.4%
4,CCCNC(=O)c1cc(C2CCCCN2C(=O)OC)on1 (stereo not given),8.59%
5,O=CNc1cc(-c2ccc(C(=O)N3CCOCC3)cc2)cn2c(-c3ccc(F)cc3)cnc12,38.7%
6,CC(=O)Nc1ccc(-c2csc(NC(=O)Nc3ccccc3)n2)cc1,102% (active)
7,CC(=O)OC[C@@H]1CN(Cc2ccccc2)C[C@H](n2cnc3c(NCc4ccco4)ncnc32)O1,4.43%
8,CC(C)CNC(=O)C(=O)NCC(c1ccc2c(c1)OCO2)N1CCOCC1 (stereo not given),-15.4%
9,CCOc1nc(NCCN2CCOCC2)nc(Nc2ccc(C)cc2)n1,5.29%
10,Cc1cc(O)ccc1-c1cc(C(=O)NCc2cc(C(F)(F)F)cc(C(F)(F)F)c2)[nH]n1,5.2%
11,CCc1nc2c(OCCc3cccc(OC)c3)cccn2c1N(C)C(=O)c1ccc(C)cc1,5.31%
12,COc1ccccc1CCNC(=O)C1CCN(C(=O)/C=C/c2ccccc2)CC1,-46.9%
13,COc1cccc(CNc2nc(NCc3cccs3)nc3ccsc23)c1,57.2% (active)
14,CC(C)(C)c1ccc(C(=O)NCC(=O)OCN2C(=O)c3ccccc3C2=O)cc1,-11.7%
15,Cc1ccc(F)c(S(=O)(=O)NC(=O)C2(C)CCN2C(=O)c2ccco2)c1 (stereo not given),-1.32%
16,Cc1ccc(CNC(=O)Nc2nnc([C@H]3C[C@H](O)[C@@H](CO)O3)s2)cc1,-6.3%
17,Cc1nc2c(OCc3cccc(Cl)c3)cccn2c1N(C)CC1CC1,-12.2%
18,COc1ccc(OC)c(NC(=O)N[C@H](Cc2ccccc2)C(=O)NN)c1,9.08%
19,COc1ccc(S(=O)(=O)NC(=O)C2(C)CCN2C(=O)c2ccccc2CCc2ccccc2)cc1 (stereo not given),-1.34%
20,O=C(NN=Cc1ccc2c(c1)CCC2)c1ccccc1O,-215%
21,CC(Oc1cc2oc(=O)c3c(c2cc1Cl)CCCC3)C(=O)NCc1ccncc1 (stereo not given),3.42%
22,CCN(CC)CCN(C(=O)c1ccc2c(c1)CCCC2)c1nc2c(OC)cccc2s1,-7.74%
23,O=C(NNc1c2ccccc2nc2ccccc12)c1cc2ccccc2cc1O,74.7% (active)
24,O=C(CSc1nc2cccc(F)c2c(=O)n1-c1ccccc1)Nc1ccc2c(c1)CCC2,2.19%
25,CCOC(=O)c1c(-n2cnnn2)sc(C)c1C,-0.91%
26,Cc1ccc(NS(=O)(=O)c2cc3c(cc2Br)NC(=O)CO3)cc1C,24.2%
27,COc1cc(C=C(OC(C)=O)c2ccc3c(c2)OCO3)cc(OC)c1OC,7.01%
28,CN(CCO)Cc1csc2ccc(Br)cc12,13.7%

row,Structure (SMILES),inhibition
1,CC(C)(C)OC(=O)N1CCN(C(=O)c2[nH]c(C(F)(F)F)nc2-c2ccccc2)CC1,5.18%
2,Cc1cccc(-c2nc3ccc(C(=O)NCCN4CCN(C)CC4)cc3nc2-c2cccc(C)c2)c1,103% (active)
3,NC(=O)c1nsc(C(=O)N(CC(=O)NCc2ccc(F)cc2)Cc2ccco2)c1N,17.3%
4,COc1ccc(CN(Cc2ccc(OC)cc2)C(=O)c2cccs2)cc1,0.72%
5,Cc1c(-c2ccccc2)n[nH]c1C(=O)N=Nc1c(O)[nH]c2ccccc12,-126%
6,Cc1ccc(C(=O)NCC(=O)O)s1,13.7%
7,Cc1cc2oc(=O)cc(CN3CCN(S(=O)(=O)c4cccs4)CC3)c2cc1C(C)C,51.9% (active)
8,O=C(/C=C/c1ccc(Cl)cc1)Nc1ccc(Br)cn1,-33.7%
9,COC(=O)c1ccc(CN2C(=O)C(Cc3ccccc3)ON=C2c2ncccc2C)o1 (stereo not given),3.64%
10,COc1ccc(NC(=O)Cn2c(-c3ccc(OC)cc3)cn(-c3ccc(C)cc3)c2=O)cc1,-103%
11,Cc1ccc(NC(=S)NC(NC(=O)Cc2cccc3ccccc23)C(Cl)(Cl)Cl)cc1 (stereo not given),105% (active)
12,CC(=O)N1C[C@@H](CO)[C@@H](N(C)C(=O)c2ccco2)C[C@H]1c1ccccc1,-9.39%
13,Cc1ccc2c(Cl)c(C(=O)Nc3nn[nH]n3)sc2c1,-5.87%
14,CC(C)C1CC2=C(C(=O)OC(C)(C)O2)C(c2ccc(F)cc2)O1 (stereo not given),4.49%
15,Cc1noc(C)c1C(=O)NCC1COc2ccccc2O1 (stereo not given),15.8%
16,Cc1cccc(CN2CCN(C3CN(Cc4ccccc4)S(=O)(=O)C3)CC2)c1 (stereo not given),24.2%
17,O=C(OC12CC3CC(CC(C3)C1)C2)c1ccc(NCc2cc(O)ccc2O)cc1,82.7% (active)
18,Cc1cccc(NC(=O)c2nc(S(=O)(=O)Cc3ccccc3)ncc2Cl)c1,111% (active)
19,Nc1ncnc2c1ncn2[C@@H]1O[C@H](C(=O)NS(=O)(=O)c2c(Cl)nc3sccn23)[C@@H](O)[C@H]1O,8.22%
20,COC(=O)c1ccc2nc(-c3cccc(Br)c3)c(Cc3ccc(OC)cc3C)n2c1,-33%
21,CN1CCC(OC(=O)COc2ccc(Cl)cc2Cl)CC1,3.36%
22,COCCNC(=O)c1ccc(Cn2c(SCC(=O)NCC3CCCO3)nc3ccc(Br)cc3c2=O)cc1 (stereo not given),-11.8%
23,CCc1nc2ccc(C(=O)Nc3ccc(OC)c(OC)c3)cn2c1N(C)C(=O)c1cccc(OC)c1,-9.49%
24,CCNC(=O)C1CCCN(C(=O)c2ccc(OC)cc2OC)CC1 (stereo not given),-2.59%
25,CCS(=O)(=O)N1CCC(C(=O)N2CCN(c3ccccc3)CC2)CC1,-2.59%
26,CCC(C)C(CO)NC(=O)/C=C/[C@H]1O[C@@H](n2cnc3c(NC(=O)c4ccccc4)ncnc32)[C@H](O)[C@@H]1O (stereo not given in full),10.6%
27,COC(=O)c1c(C)[nH]c(C(=O)/C=C/c2ccc(Cl)cc2)c1C,-126%
